The supplement of paper PMC6555819

Tests used:
Assay in all cases: PBM binding z-score (relative to random genomic background probes); higher = stronger binding; sequences stand for … in GC…GCGATTGACAGCGTAGAATGAAGG
[1] = tested on: FXR:RXRa (NR concentration 270 nM, RXRa partner concentration 90 nM)
Summary of the method: (§1)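 Ligand-free nuclear receptor dimers were bound for 1 h to custom Agilent 4×180K protein-binding microarrays. Detection used antibodies against each partner (one per run). Binding z-scores rest on regression-normalized fluorescence, with random background probes as the reference.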

[2] = tested on: LXRa:RXRa (NR concentration 270 nM, RXRa partner concentration 90 nM)
Summary of the method: as §1

[3] = tested on: LXRa homodimer (NR concentration 270 nM)
Summary of the method: as §1

[4] = tested on: LXRb:RXRa (NR concentration 270 nM, RXRa partner concentration 90 nM)
Summary of the method: as §1

[5] = tested on: LXRb homodimer (NR concentration 270 nM)
Summary of the method: as §1

[6] = tested on: PPARa:RXRa (NR concentration 270 nM, RXRa partner concentration 90 nM)
Summary of the method: as §1

[7] = tested on: PPARg:RXRa (NR concentration 180 nM, RXRa partner concentration 90 nM)
Summary of the method: as §1

[8] = tested on: PPARg:RXRa 270nM:90nM, anti-RXR (NR concentration 270 nM, RXRa partner concentration 90 nM)
Summary of the method: as §1

[9] = tested on: PPARg:RXRa 30nM:10nM, anti-RXR (NR concentration 30 nM, RXRa partner concentration 10 nM)
Summary of the method: as §1

[10] = tested on: PPARg:RXRa 90nM:30nM, anti-RXR (NR concentration 90 nM, RXRa partner concentration 30 nM)
Summary of the method: as §1

Row | Sequence | PBM binding z-score [1] | PBM binding z-score [2] | PBM binding z-score [3] | PBM binding z-score [4] | PBM binding z-score [5] | PBM binding z-score [6] | PBM binding z-score [7] | PBM binding z-score [8] | PBM binding z-score [9] | PBM binding z-score [10]
1 | TAGCCTAGGTAAGATCGGGCCAGTATACGCTATA | -0.504 | -0.787 | -0.612 | -0.831 | -1.39 | -0.58 | 0.0812 | -0.494 | -0.743 | -0.292
2 | CGTCCAAGGTCATAGTAGGTCAGTGAAGACAGAT | 7.5 | 7.17 | 4.25 | 5.79 | 1.31 | 5.54 | 5.27 | 5.42 | 2.67 | 4.32
3 | CCAGACAGGTGAACGGTAACTCAGTCTGGTACGC | -0.375 | -0.082 | -0.28 | -0.0922 | -0.29 | 0.511 | 0.882 | 0.577 | -0.465 | 0.132
4 | CCTACTGGGCCAAGAAAGGTCATTGATTCAGTGA | 3.31 | 4.19 | 4.12 | 3.8 | -0.225 | 4.33 | 2.63 | 3.17 | 0.919 | 2.35
5 | ATATGTAGGTTACAGCCGGGTCATTCAGGCTATG | 2.26 | 3.47 | 0.993 | 2.28 | 0.202 | 4.51 | 5.97 | 5.46 | 2.52 | 4.67
6 | AGAATGAGGTTACCAAAGATGAGGGAAACGCTTG | 1.89 | 2.71 | -0.269 | 1.35 | -0.264 | 3.26 | 2.61 | 2.78 | 1.03 | 1.94
7 | CCTAGCAGGCCAATCTGGGTCACTCATGGCTTGA | 0.761 | 0.933 | -0.409 | 0.376 | -1.09 | 2.62 | 1.75 | 1.93 | 0.0126 | 0.944
8 | CGTCAAAGTTCAACTAAGGTAACGTCAAGCACGC | 7.22 | 6.46 | 4.23 | 4.17 | 2.06 | 5.14 | 5.08 | 5.67 | 2.61 | 4.36
9 | ATCTCTAGGTAAAGATCGTTCAGTGAATGCAAAT | -0.176 | 1.87 | -0.123 | 0.339 | 0.387 | 0.218 | 0.287 | 0.923 | 0.249 | 0.749
10 | ATCTCTAGGTAAAAGTCCAGTGAATCCCGAGGAT | 0.192 | 0.0512 | -0.0646 | -0.297 | 0.61 | 0.598 | 1.24 | 3.02 | 1.28 | 2.94
11 | TAGCCTAGGTCATTGGGCCAGTATGGTACGCATC | 4.05 | 3.25 | 0.37 | 2.07 | 0.231 | 3.63 | 3.54 | 3.7 | 0.478 | 2.47
12 | CCGACTGGGGCAAAGGTTTCCATACTCAGTACGA | -0.478 | -0.199 | -0.443 | 0.175 | -1.02 | 3.35 | 8.18 | 7.78 | 8.2 | 9.01
13 | TCTCGTAGATCAACAGGAGGTTAAGAAAGATCGA | 0.345 | 1.09 | -0.171 | 1 | -0.667 | 1.13 | -0.29 | 1.7 | 2.94 | 2.36
14 | CGAACTAGGTCAGAACAGCACAGTGAAGGATGAT | 0.904 | 0.613 | -0.229 | 0.425 | -0.2 | 3.25 | 5.34 | 4.59 | 1.73 | 3.54
15 | TATACATGGTCAAAGGCCAGAGTACGAATGTCGA | 0.397 | 0.672 | 0.238 | 0.37 | 0.623 | 1.64 | 3.14 | 4.34 | 2.32 | 4.31
16 | GGACCGAGGGCAAAGTTGATAGCATCTGTCGACG | 1.12 | 0.801 | -0.42 | 0.811 | -0.953 | 2.74 | 3.41 | 4.82 | 2.42 | 4.42
17 | AGAACGAGGCCACGCTGAGTTGATAGCAGAGTAG | 0.0545 | -0.515 | -0.521 | -0.809 | -0.992 | 0.356 | 0.903 | 0.196 | -0.0987 | 0.189
18 | GCATATAGGTAATACAACGTGAAAGTCCGATTGT | -0.622 | -0.502 | -0.205 | -0.638 | -0.368 | 0.333 | 1.02 | 0.49 | 0.28 | 0.431
19 | CCTAGTTGGTCAGGAGGTCACGCACCGGATATGA | 4.29 | 4.22 | 2.24 | 3.81 | 0.661 | 4.65 | 4.41 | 4.64 | 2.02 | 3.5
20 | CCGACTGGGGCAAAGCTTACCATACTCAGTACGA | -0.466 | -0.638 | -0.547 | -0.287 | -0.784 | 0.592 | 1.53 | 2.52 | 0.444 | 2.26
21 | TCTAGCAGGCCGGAGGGTCACTCAAGAGGTACGG | 0.786 | 0.705 | -0.517 | 0.729 | -1.11 | 1.69 | 0.508 | 1.34 | 1.19 | 1.2
22 | ACTATTACTTGAGACGAGGGCAACCGATAGGTTG | 0.529 | 0.528 | 0.422 | 0.481 | 1.02 | 0.44 | 0.912 | 0.46 | 0.448 | 0.266
23 | CGGCCTAGGTCAGGGCCAGTATAGGAGGAACGTT | 1.39 | 0.731 | -0.463 | 0.402 | -1.29 | 1.83 | 0.691 | 0.462 | -0.446 | 0.244
